Compound activity as filed in PubChem.
ANO1 block: blocks the mouse calcium-activated chloride channel TMEM16A. actives 1.2% (n = 310,000). Q8BHY3. AID 588511. HEK293 TMEM16A/YFP iodide influx fluorescence, ionomycin. normalized B-score (activity score, 25-100; higher = stronger inhibition) at 10 µM;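 active means ratio plate-corrected score three or more library SD toward inhibition, starting fluorescence score within five deviations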;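 further: score derived from kinetic fluorescence span divided by baseline fluorescence per well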
TMEM16A act: activators or potentiators of mouse TMEM16A chloride channel; Q8BHY3; HEK293 TMEM16A/YFP-H148Q/I152L, iodide quench fluorescence; stronger effect = lower value; B-score at 10 µM; actives 0.3% (n = 340,000); AID 623877;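 active means fluorescence-ratio B-score plate-corrected deviation score at least 3 library SD below zero, with starting fluorescence score within 5 deviations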;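 further: channel opened by trigger with iodide after compound preincubation; score built on the fluorescence ratio of max minus min over baseline; more negative score means more quench and so TMEM16A activation or potentiation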
CHT inh: inhibits the human high affinity choline transporter. Q9GZV3. CHT-expressing cells, membrane potential dye, choline response; stronger effect = lower value. B-score at 10 µM. actives 0.86% (n = 310,000). AID 488975;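 active means B-score over 3 SD under the library average, and starting fluorescence ratio not unusually high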;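 further: choline stimulus applied at its EC90 after an EC20 pre-addition; B-score computed on integrated fluorescence ratio after choline addition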
Target sequence (Q9GZV3 whole entry, looked up): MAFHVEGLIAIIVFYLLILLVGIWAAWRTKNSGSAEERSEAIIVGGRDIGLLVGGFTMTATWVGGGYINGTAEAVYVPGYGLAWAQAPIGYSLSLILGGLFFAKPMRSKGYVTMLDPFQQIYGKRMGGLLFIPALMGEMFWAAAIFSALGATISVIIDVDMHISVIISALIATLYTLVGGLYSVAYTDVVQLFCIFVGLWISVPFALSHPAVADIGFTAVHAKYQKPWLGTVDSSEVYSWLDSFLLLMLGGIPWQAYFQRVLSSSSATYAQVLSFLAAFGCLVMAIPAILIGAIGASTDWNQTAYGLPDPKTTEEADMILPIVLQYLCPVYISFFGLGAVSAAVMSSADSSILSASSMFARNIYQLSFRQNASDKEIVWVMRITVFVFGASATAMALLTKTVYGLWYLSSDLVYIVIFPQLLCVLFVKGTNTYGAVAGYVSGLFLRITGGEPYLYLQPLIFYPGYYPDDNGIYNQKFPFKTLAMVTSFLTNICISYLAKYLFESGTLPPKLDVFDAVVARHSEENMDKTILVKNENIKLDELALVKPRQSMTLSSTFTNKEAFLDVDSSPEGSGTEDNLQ
CHT allo act: allosterically activates the human high affinity choline transporter | CHT-expressing cells, membrane potential dye, choline EC20; stronger effect = higher value; LV-AA mutant CHT in HEK293 cells | actives 0.49% (n = 310,000) | B-score at 10 µM | AID 488977;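 active means initial fluorescence not abnormally high and integrated response B-score, plate-corrected, over 3 SD above library mean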
CHT activ conf: human CHT activation, confirmatory screen; shares compounds with CHT allo act; CHT-expressing cells, membrane potential dye fluorescence (FDSS); % of choline EC20–EC90 response window; HEK293 expressing CHT LV-AA mutant; choline added at its EC20; activation, % at 10 µM; actives 91% (n = 2,500); AID 504833;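 active means primary screen active, with duplicate mean activation above negative control mean plus 3 SD, cut at about 11% in these data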
HEK293 MP dye: counter-screen for CHT activators: effect in parental HEK293 cells | ratio readout change at 10 µM, hits read low | membrane potential dye fluorescence (FDSS); measured after EC20 choline addition | actives 62% (n = 2,500) | shares compounds with CHT allo act | AID 623908;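 active means duplicate-averaged ratio beyond 3 SD from buffer wells, up or down, though filed actives are nearly all decreases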
The depositor's hits bear a star. The list is not random: actives were taken first. Their share in the collection is about 2.4%.

COC(=O)c1ccc(COc2cccc3c2CCN(Cc2ccccc2)C3=O)o1 was read as ANO1 block inactive, TMEM16A act inactive, CHT inh inactive and CHT allo act inactive.
`CCCNC(=O)N1CCC(c2nc3ccccc3s2)CC1` gave ANO1 block inactive, TMEM16A act inactive, CHT inh inactive and CHT allo act inactive.
For CCN(C(=O)CSc1nnc(Cc2cccc3ccccc23)n1N)C1CCS(=O)(=O)C1 (stereo unspecified) the results were ANO1 block inactive, TMEM16A act inactive, CHT inh inactive and CHT allo act inactive.
COc1ccc(CCNC(N)=S)cc1OC was read as ANO1 block inactive, TMEM16A act inactive, CHT inh inactive and CHT allo act inactive.
COC(=O)c1ccc(N2CCN(C)CC2)c(NC(=O)c2cccs2)c1 was read as ANO1 block inactive, TMEM16A act inactive, CHT inh inactive, CHT allo act 6.7*, CHT activ conf 33* and HEK293 MP dye -71*.
For CCOc1ccc(-n2c(-c3ccccc3)c[n+]3c2CCC3)cc1 the results were ANO1 block inactive, TMEM16A act inactive, CHT inh inactive, CHT allo act inactive, CHT activ conf 43* and HEK293 MP dye -30*.
Screening CCc1nc(N2CCCC(C)C2)c2oc3ccccc3c2n1 (stereo unspecified) returned ANO1 block inactive, TMEM16A act inactive, CHT inh inactive and CHT allo act inactive.
For Cc1cc(=O)n2c(-c3ccc(Cl)cc3)csc2n1 the results were ANO1 block inactive, TMEM16A act inactive, CHT inh inactive and CHT allo act inactive.
C[C@H](CO)N1C[C@H](C)[C@@H](CN(C)S(=O)(=O)c2ccccc2)Oc2ccc(NC(=O)CCC(F)(F)F)cc2C1=O was read as TMEM16A act inactive.
Screening Cn1c(=O)[nH]c(=O)c2c1nc(SCCN1CCCCC1)n2Cc1ccccc1 returned ANO1 block inactive, TMEM16A act inactive, CHT inh inactive, CHT allo act 9.9*, CHT activ conf 58* and HEK293 MP dye -61*.
Screening COc1ccc(C2C(CC(=O)O)=C(Nc3ccccc3)C(=O)N2c2ccccc2)cc1 (stereo unspecified) returned ANO1 block inactive, TMEM16A act inactive, CHT inh inactive and CHT allo act inactive.
For Cc1ccc(NC(=O)C2CC3CCC2C3)c(Br)c1 (stereo unspecified) the results were ANO1 block inactive, TMEM16A act inactive, CHT inh inactive and CHT allo act inactive.
For CCOc1ccc2noc3c2c1C(=O)c1ccccc1-3 the results were ANO1 block inactive, TMEM16A act inactive, CHT inh inactive and CHT allo act inactive.
For O=C1N(Cc2cccc(Cl)c2)C[C@@H]2C[C@@H](c3ccccn3)N3CCC[C@@]123 the results were ANO1 block inactive, TMEM16A act inactive, CHT inh inactive and CHT allo act inactive.
COc1cc(C(=O)OCC(=O)Nc2ccc(S(=O)(=O)N3CCCC3)cc2)cc(OC)c1OC was read as TMEM16A act inactive.
Screening COc1ccc(F)cc1C(=O)C1CCCN(Cc2cccn2-c2ccccn2)C1 (stereo unspecified) returned ANO1 block inactive, TMEM16A act inactive, CHT inh inactive, CHT allo act 16*, CHT activ conf 58* and HEK293 MP dye inactive.
COc1ccc(-c2cnc(SCC(=O)Nc3ccc4c(c3)OCO4)n2Cc2ccco2)cc1 was read as TMEM16A act inactive.
Screening Nc1ccc(C(=O)NC2CCSc3ccccc32)cc1[N+](=O)[O-] (stereo unspecified) returned ANO1 block inactive, TMEM16A act inactive, CHT inh inactive and CHT allo act inactive.
`Cc1cccc(Cn2c(SCCN3CCCCC3)nc3c2c(=O)[nH]c(=O)n3C)c1` gave ANO1 block inactive, TMEM16A act inactive, CHT inh inactive, CHT allo act 9*, CHT activ conf 61* and HEK293 MP dye -62*.
`CC(=O)N1CCC(=NNc2ccnc3cc(Cl)ccc23)CC1` gave ANO1 block inactive, TMEM16A act inactive, CHT inh inactive, CHT allo act inactive, CHT activ conf 41* and HEK293 MP dye -24*.
